# Reference: PubChem BioAssay (NCATS)
# “And” between values parts separate entries of the source, which are not always exact repeats. Equal entries are not always repeated. Inconclusive results are not listed. A call without a number means that no potency is given here. The source made the active and inactive calls. Unless noted, calls come from the whole dose curve; as a rule, active = well fitted curve in the direction sought with a large enough effect; inconclusive = small, poorly fitted or top-dose-only effect, or another doubt; inactive = no such curve, though single readings can be large; an effect the other way counts as inactive or inconclusive.
# Assays:
# [1] = qHTS Assay for Lipid Storage Modulators (AID 1519; calls by dose curve); conditions: Drosophila S3 cells, BODIPY lipid droplet/cell ratio, laser cytometry, cells loaded with oleic acid
# Procedure, shortened: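 Cells seeded at 5,000 per well were treated with compounds over a concentration series and loaded with oleic acid (400 uM, as added). Lipid droplet fluorescence (488 nm excitation, 500-530 nm channel) was read by laser-scanning cytometry and normalized to 20 uM Triacsin C.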
# [2] = molecular target: alpha-glucosidase (Oryza sativa, rice) (UniProt Q653V4); assay: Counterscreen for Glucocerebrosidase Inhibitors: qHTS Assay for Rice alpha-Glucosidase at pH 5.0 (AID 997); conditions: rice alpha-glucosidase enzyme activity; series mostly up to 76.9 µM
# Procedure, shortened: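 Rice alpha-glucosidase (4 nM final) with 400 uM 4-methylumbelliferyl-alpha-D-glucopyranoside in citrate buffer pH 5.0, 20 min at room temperature, stopped at pH 10; fluorescence 365/440 nm, compounds 0.7 nM–77 uM, AC50 from Hill fits.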
# [3] = molecular target: Alpha-galactosidase (Coffea arabica) (UniProt Q42656); assay: Counterscreen for Glucocerebrosidase Inhibitors: qHTS Assay for Coffee Bean alpha-Galactosidase at pH 5.9 (AID 998); conditions: coffee bean alpha-galactosidase enzyme assay; series mostly up to 76.9 µM
# Procedure, shortened: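 Green coffee bean enzyme (2 nM final) was incubated with compounds (0.7 nM–77 uM) and 4-methylumbelliferyl alpha-D-galactopyranoside (80 uM) in citrate buffer pH 5.9, 20 min at room temperature. High-pH stop; fluorescence 365/440 nm; AC50 from Hill fits.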
# [4] = Validation of Assay for Modulators of Lamin A Splicing (AID 1459; active = well fitted curve in the direction sought with a large enough effect in the signal ratio; the % refers to the signal ratio;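 note: cells exposed to compound for two days before reading; ratio rise marks activators and ratio drop marks inhibitors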); conditions: Lamin A splicing dual RFP/GFP fluorescence reporter; series mostly up to 9.22 µM
# Procedure, shortened: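 HeLa S3 lamin A-EGFP/DsRed2 stable clone, 600 cells/well, Opti-MEM 2% FBS; compounds by pin tool; 48 hrs, 37 °C/5% CO2; Acumen 488 nm scan, objects 10-100 um; GFP/RFP intensity ratio.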
# [5] = molecular target: DNA repair nuclease/redox regulator APEX1 (Homo sapiens) (UniProt P27695); assay: qHTS Validation Assay for Inhibitors of the Human Apurinic/apyrimidinic Endonuclease 1 (APE1) (AID 1705;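 note: TAMRA fluorescence gain over two minutes as APE1 cuts a quenched THF abasic duplex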); conditions: purified APE1 endonuclease activity, fluorescence, titration; series mostly up to 57.1 µM
# Procedure, shortened: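 qHTS, 1536-well. APE1 + cpd 15 min RT → 50 nM TAMRA/BHQ-2 THF-abasic dsDNA substrate → kinetic fluorescence, 3 reads/60 s; delta(read3−read1) = reaction progress. No-enzyme buffer = negative control.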
# [6] = Counterscreen for APE1 Inhibitors: Fluorescent Dye Displacement Validation Assay (AID 1707); conditions: fluorescent dye displacement from DNA; series mostly up to 57.1 µM
# Procedure, shortened: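 Assay buffer: Tris-HCl pH7.5 with 50mM NaCl, 2 mM MgCl2, 0.01% Tween-20. Dye 250 nM, duplex 50 nM final. Readout: decrease in ThO endpoint fluorescence, 480 nm excitation, 540 nm emission.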
# [7] = qHTS for differential inhibitors of proliferation of Plasmodium falciparum line 7G8 (AID 1815); conditions: Plasmodium falciparum 7G8 proliferation inhibition; series mostly up to 28.7 µM;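 note: parasite growth measured after three days of incubation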; note: potency is the fitted concentration of half-maximal effect
# [8] = qHTS for differential inhibitors of proliferation of Plasmodium falciparum line GB4 (AID 1816); conditions: Potency: Plasmodium falciparum GB4 proliferation inhibition; series mostly up to 28.7 µM;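 note: parasite growth measured after 72 h incubation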; note: potency is the fitted concentration of half-maximal effect
# [9] = qHTS for differential inhibitors of proliferation of Plasmodium falciparum line 3D7 (AID 1876);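 note: parasite growth measured after three days of culture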; conditions: P. falciparum 3D7 proliferation inhibition; series mostly up to 28.7 µM
# [10] = qHTS for differential inhibitors of proliferation of Plasmodium falciparum line D10 (AID 1877); conditions: series mostly up to 28.7 µM;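 note: parasites grown with compound for 72 h before DNA staining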; note: potency is the fitted concentration of half-maximal effect
# [11] = qHTS for differential inhibitors of proliferation of Plasmodium falciparum line Dd2 (AID 1882); conditions: Potency: Plasmodium falciparum Dd2 proliferation inhibition; series mostly up to 28.7 µM; note: nearly all actives have a fitted effect of over 65% in size; note: potency is the fitted concentration of half-maximal effect
# Procedure, shortened: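 Dd2-infected erythrocytes (0.3% parasitemia, 2.5% hematocrit final) incubated with compound 72 h at 37 C, 5% CO2; lysed with saponin/Triton buffer containing SYBR Green I, incubated overnight in the dark, then read by fluorescence (485/535 nm). Normalized to 0.29 uM artemisinin and DMSO.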
# [12] = qHTS for differential inhibitors of proliferation of Plasmodium falciparum line HB3 (AID 1886); conditions: Potency: Plasmodium falciparum HB3 proliferation inhibition; series mostly up to 28.7 µM;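 note: parasites grown with compound for 72 h before SYBR Green readout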
# [13] = qHTS Assay for Modulators of Human Peripheral Myelin Protein 22 (PMP22) Expression/Activity (AID 1967; active = well fitted curve in the direction sought with a large enough effect in the signal ratio; the % refers to the signal ratio); conditions: Cell-based PMP22 reporter, dual-color luciferase ratio, mouse Pmp22 promoter in mouse Schwann cells; series mostly up to 115 µM
# Procedure, shortened: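 Luminescence ratio of Pmp22 promoter-driven green luciferase to EF-alpha-driven red luciferase, in engineered mouse MSC80 Schwann cells, served as read-out. Compounds were incubated 24h; untreated cells defined 0% Activity; curves were classified by r2, magnitude and activity.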
# [14] = molecular target: Ferritin light chain (Equus caballus) (UniProt P02791); assay: qHTS Validation Assay for Identification of Novel General Anesthetics (AID 2323); conditions: horse apoferritin, anesthetic-site fluorescent probe displacement; series mostly up to 76.9 µM
# Procedure, shortened: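 Fluorescence at 535 nm (excitation 380 nm) reported loss of 1-AMA binding to horse-spleen apoferritin (10 uM) in PBS with 50% saturated 1-aminoanthracene, after 10 min room-temperature incubation with compound; values from Hill fits of normalized response.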
# [15] = Cell Viability - LYMP1-002 - Assay at 24 hr (AID 993); conditions: LYMP1-002 lymphoblastoid cells viability; series mostly up to 92.2 µM; note: potency is the fitted concentration of half-maximal effect
# Procedure, shortened: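 Human lymphoblastoid LYMP1-002 cells (2500/well) treated 24 h at 37 °C; viability as intracellular ATP by CellTiter-Glo luminescence. Tetraoctylammonium bromide as positive control; AC50 from Hill-equation fits of qHTS concentration-response.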
# [16] = molecular target: Endonuclease 4 (Escherichia coli (strain K12)) (UniProt P0A6C1); assay: Counterscreen for APE1 Inhibitors: qHTS Validation Assay for Inhibitors of Endonuclease IV (AID 1708); conditions: E. coli endonuclease IV, DNA cleavage fluorescence; series mostly up to 57.1 µM
# Procedure, shortened: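 Concentration-response counterscreen run identically to the APE1 assay: 15 min room-temperature preincubation of 2 nM enzyme with compound, reaction started with 50 nM quenched abasic DNA, progress taken from kinetic fluorescence.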
# [17] = qHTS for differential inhibitors of proliferation of Plasmodium falciparum line W2 (AID 1883); conditions: Potency: Plasmodium falciparum W2 proliferation inhibition; series mostly up to 28.7 µM;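 note: potency is the fitted concentration of half-maximal effect; parasites grown with compound for 72 h before lysis and staining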
# [18] = measured here: cell count channel max response
# [19] = measured here: lipid channel max response
# Chain of DNA repair nuclease/redox regulator APEX1 (Homo sapiens) (P27695 whole entry, looked up): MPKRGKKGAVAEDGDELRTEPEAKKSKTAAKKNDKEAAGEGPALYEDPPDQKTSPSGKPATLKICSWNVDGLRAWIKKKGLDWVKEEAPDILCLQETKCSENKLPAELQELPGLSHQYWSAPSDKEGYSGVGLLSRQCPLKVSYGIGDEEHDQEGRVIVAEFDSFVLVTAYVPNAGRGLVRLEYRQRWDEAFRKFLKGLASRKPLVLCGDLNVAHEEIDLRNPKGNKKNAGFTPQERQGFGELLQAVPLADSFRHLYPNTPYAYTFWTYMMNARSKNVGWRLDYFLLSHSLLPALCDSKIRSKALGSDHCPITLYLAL
# Chain of Ferritin light chain (Equus caballus) (P02791 2-175 limits assumed): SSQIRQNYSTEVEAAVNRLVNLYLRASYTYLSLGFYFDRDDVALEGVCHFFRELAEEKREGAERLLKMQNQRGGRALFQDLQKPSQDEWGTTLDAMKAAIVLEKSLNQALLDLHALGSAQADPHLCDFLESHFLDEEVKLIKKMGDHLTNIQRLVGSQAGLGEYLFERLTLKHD
# Chain of Alpha-galactosidase (Coffea arabica) (Q42656 whole entry, looked up): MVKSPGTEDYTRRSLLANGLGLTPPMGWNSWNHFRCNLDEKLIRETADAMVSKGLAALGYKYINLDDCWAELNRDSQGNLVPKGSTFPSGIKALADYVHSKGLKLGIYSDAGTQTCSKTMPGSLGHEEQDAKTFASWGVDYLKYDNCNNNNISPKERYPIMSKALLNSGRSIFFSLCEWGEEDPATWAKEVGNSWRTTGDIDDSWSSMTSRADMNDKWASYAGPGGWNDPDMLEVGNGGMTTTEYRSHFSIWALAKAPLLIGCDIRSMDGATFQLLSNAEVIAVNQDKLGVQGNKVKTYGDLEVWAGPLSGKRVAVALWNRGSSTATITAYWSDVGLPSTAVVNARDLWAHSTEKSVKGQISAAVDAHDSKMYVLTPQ
smiles,measurement,setting,value
CCC(COC(=O)c1cc(OC)c(OC)c(OC)c1)(c1ccccc1)N(C)C (centres undefined),"activity change, negative = inhibition",[1]; at 57.5 µM (top of the series),6.16% (inactive)
same,max response,[1]; [18],-7.6%
same,max response,[1]; [19],-1.9%
NCCc1cc(O)c(O)cc1O,"activity change, negative = inhibition",[1]; at 57.5 µM (top of the series),7.71% (inactive)
same,max response,[1]; [18],5.57%
same,max response,[1]; [19],16.6%
CC(=O)[C@H]1CC[C@H]2[C@@H]3CC[C@H]4C[C@H](O)CC[C@]4(C)[C@H]3C(=O)C[C@]12C,outcome,[2],inactive
same,outcome,[3],inactive
same,outcome,[4],inactive
same,"activity change, negative = inhibition",[1]; at 57.5 µM (top of the series),-2.01% (inactive)
same,max response,[1]; [18],15.7%
same,max response,[1]; [19],15.5%
same,outcome,[5],inactive
same,Potency,[6],inactive
same,Potency,[7],inactive
same,Potency,[8],inactive
same,Potency,[9],inactive
same,Potency,[10],inactive
same,Potency,[11],inactive
same,Potency,[12],inactive
same,outcome,[13],inactive
same,outcome,[14],inactive
Oc1cccc2cccnc12,Potency,[15],25.1 µM (active)
same,"activity change, negative = inhibition",[1]; at 57.5 µM (top of the series),3.44% (inactive)
same,max response,[1]; [18],-2.95%
same,max response,[1]; [19],3.47%
O=c1[nH]c2ccccc2n1CCCN1CCC(n2c(=O)[nH]c3cc(Cl)ccc32)CC1,outcome,[2],inactive
same,outcome,[3],inactive
same,"activity change, negative = inhibition",[1]; at 25.7 µM (top of the series),0.586% (inactive)
same,"activity change, negative = inhibition",[1]; at 57.5 µM (top of the series),4.6% (inactive) and -5.66% (inactive)
same,max response,[1]; [18],2.1% and 12.4% and -15.6%
same,max response,[1]; [19],4.47% and 17.4% and -21%
same,outcome,[5],inactive
same,Potency,[6],inactive
same,outcome,[16],inactive
same,Potency,[8],12.6 µM (active)
same,Potency,[10],14.1 µM (active)
same,Potency,[11],8.91 µM (active)
same,Potency,[17],4.47 µM (active)
same,outcome,[14],inactive
Cc1cccc(C)c1NC1=NCCCS1,outcome,[2],inactive
same,outcome,[3],inactive
same,outcome,[4],inactive
same,"activity change, negative = inhibition",[1]; at 25.7 µM (top of the series),0.794% (inactive)
same,"activity change, negative = inhibition",[1]; at 57.5 µM (top of the series),0.68% (inactive)
same,max response,[1]; [18],4% and -18.4%
same,max response,[1]; [19],4.95% and -18.3%
same,outcome,[5],inactive
same,Potency,[6],inactive
same,outcome,[16],inactive
same,Potency,[7],7.94 µM (active)
same,Potency,[8],14.1 µM (active)
same,Potency,[9],inactive
same,Potency,[10],inactive
same,Potency,[17],5.01 µM (active)
same,Potency,[12],inactive
same,outcome,[14],inactive
COc1ccccc1N1CCNCC1,outcome,[2],inactive
same,outcome,[3],inactive
same,outcome,[4],inactive
same,"activity change, negative = inhibition",[1]; at 57.5 µM (top of the series),3.26% (inactive) and 0.382% (inactive)
same,max response,[1]; [18],10.9% and -13.3%
same,max response,[1]; [19],15.1% and -12.9%
same,outcome,[5],inactive
same,Potency,[6],inactive
same,outcome,[16],inactive
same,Potency,[7],inactive
same,Potency,[9],inactive
same,Potency,[11],inactive
same,Potency,[12],inactive
same,outcome,[13],inactive
same,outcome,[14],inactive
CC(C)CC(N(C)C)C1(c2ccc(Cl)cc2)CCC1 (centres undefined),"activity change, negative = inhibition",[1]; at 57.5 µM (top of the series),0.545% (inactive)
same,max response,[1]; [18],5.29%
same,max response,[1]; [19],6.62%
Cc1ccc(S(=O)(=O)N[C@@H](CCCCN)C(=O)CCl)cc1,outcome,[2],inactive
same,outcome,[3],inactive
same,outcome,[5],inactive
same,Potency,[6],inactive
same,outcome,[16],inactive
same,Potency,[7],inactive
same,Potency,[8],inactive
same,Potency,[10],inactive
same,Potency,[11],inactive
same,Potency,[12],inactive
same,outcome,[14],inactive
CCC1(C2=NCCN2)Cc2ccccc2O1 (centres undefined),"activity change, negative = inhibition",[1]; at 57.5 µM (top of the series),-1.14% (inactive)
same,max response,[1]; [18],-3.38%
same,max response,[1]; [19],-2.07%
same,outcome,[5],inactive
same,Potency,[6],inactive
same,outcome,[16],inactive
same,Potency,[8],12.6 µM (active)
same,Potency,[9],inactive
same,Potency,[10],inactive
same,Potency,[11],8.91 µM (active)
same,Potency,[17],3.98 µM (active)
same,Potency,[12],inactive
same,outcome,[14],inactive
